Calls of active or inactive are those of the source.
How the values were obtained:
[1] = anti-His antibody binders, primary screen, artefact control for SMM control protein annotation, biochemical, small-molecule microarray, 635 nm fluorescence (AID 1128); settings: anti-His Alexa647 antibody binding, higher = more signal;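 also: score merges feature fluorescence with signal-to-noise for each printed compound spot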
[2] = test system: Human papillomavirus type 1a E7 protein (residues 1-88); assay: HPV1a E7 small-molecule binders, primary screen, biochemical, small-molecule microarray, residues 1-88, 635 nm (AID 1129); settings: small-molecule microarray binding, fluorescence 635 nm; higher = more signal
[3] = molecular target: Focal adhesion kinase 1 (Homo sapiens) (UniProt Q05397); assay: small-molecule microarray binders of FAK, primary screen, biochemical, 635/667 nm fluorescence, BSA, DTT (AID 1130); settings: PTK2 binding, 635 nm fluorescence, higher = more signal;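 also: composite of spot emission at 667 nm and signal to noise over triplicate slides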
[4] = test system: Fibrinogen (Alexa647-labelled); assay: fibrinogen binders on compound microarrays, profiling panel, artefact control for SMM control-protein annotation, biochemical, small-molecule microarray, 635/667 nm fluorescence (AID 1131); settings: fibrinogen-A647 binding fluorescence, higher = more signal;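 also: z-score merges 667 nm fluorescence with per-spot signal-to-noise over triplicate slides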
[5] = molecular target: Follistatin (Homo sapiens) (UniProt P19883); assay: follistatin binders on small-molecule microarrays, primary screen, biochemical, small-molecule microarray, 635/667 nm fluorescence (AID 1132); settings: FST binding, 635 nm fluorescence, higher = more signal
[6] = molecular target: Fibroblast growth factor 2 (Homo sapiens) (UniProt P09038); assay: FGF2 binders on small-molecule microarrays, primary screen, biochemical, small-molecule microarray, 635/667 nm fluorescence (AID 1133); settings: small-molecule microarray binding, FGF2, fluorescence 635/667; higher = more signal
[7] = mitochondrial membrane potential change in A549 cells, profiling panel, cell-based, JC-1 fluorescence, basal, 24 h, 100 nL (AID 1138); settings: higher = more signal;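 also: A549 lung adenocarcinoma cells under basal conditions with no added stimulus; test concentration not given here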
Lefty1 = Lefty1 binders on small-molecule microarrays, primary screen, biochemical, small-molecule microarray, 635/667 nm fluorescence (AID 1139); settings: small-molecule microarray binding, fluorescence 635/667; higher = more signal
[8] = test system: wheat germ agglutinin (Triticum aestivum), Alexa647-labelled; assay: wheat germ agglutinin binders on compound microarrays, profiling panel, artefact control for SMM control-protein annotation, biochemical, small-molecule microarray, 635/667 nm fluorescence (AID 1140); settings: WGA-A647 binding, 635 nm fluorescence, higher = more signal;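 also: score merges 667 nm feature emission with signal to noise over triplicate slides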
[9] = molecular target: Luciferin 4-monooxygenase (Photinus pyralis) (UniProt P08659); assay: firefly luciferase enzyme inhibitors, primary screen, biochemical, luminescence, purified enzyme, 2006 set (AID 1141); settings: SteadyGlo luminescence, 30 min, higher = more signal, called active from +8 up or from −8 down;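 also: cell-free assay with purified firefly luciferase at 100 ng per well in PBS; test concentration not given here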
Chain of Luciferin 4-monooxygenase (Photinus pyralis) (P08659 whole entry, looked up): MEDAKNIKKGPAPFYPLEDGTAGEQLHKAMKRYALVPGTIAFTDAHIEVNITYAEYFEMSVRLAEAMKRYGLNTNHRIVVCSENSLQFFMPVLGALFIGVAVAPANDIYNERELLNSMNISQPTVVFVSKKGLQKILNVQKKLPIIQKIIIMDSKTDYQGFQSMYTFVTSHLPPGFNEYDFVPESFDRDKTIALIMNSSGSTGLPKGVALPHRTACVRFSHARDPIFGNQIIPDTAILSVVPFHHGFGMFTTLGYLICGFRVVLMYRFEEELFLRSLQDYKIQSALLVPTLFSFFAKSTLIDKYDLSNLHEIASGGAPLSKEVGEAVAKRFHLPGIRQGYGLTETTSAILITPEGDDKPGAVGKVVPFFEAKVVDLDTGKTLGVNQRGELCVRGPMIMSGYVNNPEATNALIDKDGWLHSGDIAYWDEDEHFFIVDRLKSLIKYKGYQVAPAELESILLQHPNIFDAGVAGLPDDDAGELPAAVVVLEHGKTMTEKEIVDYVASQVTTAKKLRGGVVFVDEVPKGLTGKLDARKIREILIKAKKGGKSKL

Chain of Fibroblast growth factor 2 (Homo sapiens) (P09038 whole entry, looked up): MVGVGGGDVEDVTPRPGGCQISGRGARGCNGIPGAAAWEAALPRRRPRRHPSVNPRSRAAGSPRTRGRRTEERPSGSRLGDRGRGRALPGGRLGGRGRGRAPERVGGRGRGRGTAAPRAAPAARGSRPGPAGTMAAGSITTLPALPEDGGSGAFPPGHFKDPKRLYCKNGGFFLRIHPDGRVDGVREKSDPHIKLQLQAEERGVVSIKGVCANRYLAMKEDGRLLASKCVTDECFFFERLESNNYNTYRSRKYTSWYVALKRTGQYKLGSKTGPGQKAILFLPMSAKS
Chain of Follistatin (Homo sapiens) (P19883 whole entry, looked up): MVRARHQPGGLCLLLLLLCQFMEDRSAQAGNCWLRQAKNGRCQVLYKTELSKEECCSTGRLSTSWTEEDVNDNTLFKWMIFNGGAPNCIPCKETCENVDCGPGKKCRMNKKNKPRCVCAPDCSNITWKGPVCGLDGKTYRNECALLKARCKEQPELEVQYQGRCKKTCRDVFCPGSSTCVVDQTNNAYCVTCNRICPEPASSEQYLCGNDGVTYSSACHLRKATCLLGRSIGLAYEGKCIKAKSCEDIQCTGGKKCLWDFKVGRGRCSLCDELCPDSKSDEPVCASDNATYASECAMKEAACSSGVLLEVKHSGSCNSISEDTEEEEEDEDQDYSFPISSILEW
Chain of Focal adhesion kinase 1 (Homo sapiens) (Q05397 whole entry, looked up): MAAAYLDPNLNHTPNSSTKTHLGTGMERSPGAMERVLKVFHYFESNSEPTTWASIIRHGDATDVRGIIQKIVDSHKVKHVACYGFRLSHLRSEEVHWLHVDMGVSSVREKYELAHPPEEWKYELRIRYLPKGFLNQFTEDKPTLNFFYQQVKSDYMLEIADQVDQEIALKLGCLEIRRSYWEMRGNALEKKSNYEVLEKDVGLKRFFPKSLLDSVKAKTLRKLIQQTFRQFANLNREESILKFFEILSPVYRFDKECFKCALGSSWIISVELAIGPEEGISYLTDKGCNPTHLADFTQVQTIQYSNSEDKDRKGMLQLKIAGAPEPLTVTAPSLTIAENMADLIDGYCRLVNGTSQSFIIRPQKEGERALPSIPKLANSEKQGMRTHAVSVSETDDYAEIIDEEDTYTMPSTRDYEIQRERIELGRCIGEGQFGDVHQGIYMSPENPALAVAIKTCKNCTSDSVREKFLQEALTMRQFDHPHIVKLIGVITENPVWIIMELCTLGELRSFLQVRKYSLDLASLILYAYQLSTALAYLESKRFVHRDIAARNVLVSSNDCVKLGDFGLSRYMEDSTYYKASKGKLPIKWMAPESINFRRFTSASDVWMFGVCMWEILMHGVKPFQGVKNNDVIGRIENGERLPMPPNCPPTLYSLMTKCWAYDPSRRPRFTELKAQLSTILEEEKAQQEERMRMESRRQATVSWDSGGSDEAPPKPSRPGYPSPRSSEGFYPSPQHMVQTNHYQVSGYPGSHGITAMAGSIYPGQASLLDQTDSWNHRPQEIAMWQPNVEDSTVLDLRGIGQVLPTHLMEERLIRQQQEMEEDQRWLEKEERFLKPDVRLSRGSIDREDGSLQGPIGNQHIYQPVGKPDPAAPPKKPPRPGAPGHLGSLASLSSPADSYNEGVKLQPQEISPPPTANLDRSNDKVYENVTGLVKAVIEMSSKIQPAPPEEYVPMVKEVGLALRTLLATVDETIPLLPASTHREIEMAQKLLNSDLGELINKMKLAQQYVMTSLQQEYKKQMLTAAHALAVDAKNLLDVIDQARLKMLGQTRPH

| SMILES | composite z-score [1] | composite z-score [2] | composite z-score [3] | composite z-score [4] | composite z-score [5] | composite z-score [6] | z-score [7] | composite z-score (Lefty1) | composite z-score [8] | z-score [9] |
| --- | --- | --- | --- | --- | --- | --- | --- | --- | --- | --- |
| CCCCCN1CC=CC23O[C@@H]4C=CCCOC(=O)C4[C@H]2C(=O)N(CCCCCO)[C@@H]3C1=O (stereo not given in full) | 0.587 | 0.0287 | -0.383 | 0.302 | -1.03 | -0.347 | 1.4 | -0.582 | 0.796 | 0.0192 (inactive) |
| O=C(NCCN1CCOCC1)C1N=C(c2ccc(OCCCO)cc2)N(c2ccccc2)O1 (stereo not given) | 1.22 | 1.29 | 0.124 | 0.545 | 1.52 | 1.58 | 1.23 | 0.813 | 0.61 | -8.16 (active) |
| NC(=O)N1C(=O)C2C(C1=O)C1C=C(c3ccc(CO)cc3)C2C(c2cccs2)N1Cc1cccc(OC(F)(F)F)c1 (stereo not given) | 1.16 | 0.0253 | 0.556 | -0.0767 | 0.704 | -0.365 | 1.22 | 0.444 | 0.949 | -2.17 (inactive) |
| NC(=O)NCC#Cc1ccc2c(c1)[C@]1(C(=O)N2)[C@H](c2ccccc2OCCO)N2[C@H](c3ccccc3)[C@H](c3ccccc3)OC(=O)[C@H]2[C@@H]1C(=O)Nc1nc2ccccc2s1 | 0.111 | 0.844 | 0.346 | 0.613 | 0.759 | 0.244 | -2.13 | 0.373 | 0.89 | 0.302 (inactive) |
| C=CC[C@]1(C(=O)NCCCOC)N=C(c2ccc(OCCCO)cc2)O[C@H]1c1ccccc1CN=[N+]=[N-] | 2.44 | 1.23 | 0.932 | 1 | 1.14 | 0.564 | 2.04 | -0.0763 | 0.934 | -0.529 (inactive) |
| O=C1c2ccccc2[C@](Cc2ccccc2I)(C(=O)NCCN2CCOCC2)[C@H](c2ccc(CO)cc2)N1C1CCCCC1 | 1.77 | 1.19 | 0.991 | 0.927 | 1.34 | 0.804 | 1.34 | 1.36 | 1.16 | -0.147 (inactive) |
| COC(=O)[C@H](Cc1ccccc1)N1CC2=C[C@@H](C3CC3)n3c(=O)n(C)c(=O)n3[C@H]2[C@@H]1[C@@H](O)Cc1ccccc1 | 0.0823 | 0.881 | 0.148 | 0.588 | 0.898 | 0.212 | 1.58 | 0.972 | 0.0263 | -0.126 (inactive) |
| CCOC(=O)C[C@H]1[C@H](OC(=O)c2ccc(C(=O)c3ccccc3)cc2)[C@@H](NC(=O)c2ccccc2)c2cc(OCCCO)ccc2N1C(=O)Cc1ccc(OC)cc1 | -0.239 | -0.158 | 0.0147 | 0.204 | 0.0257 | -0.358 | 2.33 | 0.545 | -0.0653 | -0.863 (inactive) |
| COc1cc(COC(C)=O)ccc1OC(C)=O | -0.0364 | 0.262 | 0.661 | 0.0038 | 0.512 | 0.102 | 1.47 | 0.45 | -0.155 | -1.52 (inactive) |
| COC(=O)[C@@]1(CCC(=O)OC(C)(C)C)N=C(c2ccc(OCCCO)cc2)O[C@H]1c1ccccc1N=[N+]=[N-] | 0.421 | 1.17 | 0.723 | 0.942 | 1.24 | 0.0436 | 1.01 | 0.303 | 0.658 | -7.29 (inactive) |
| CN(C)CCCC[C@@H]1NC(=O)[C@@H]2C[C@H](C(=O)NCCCCCCN)[C@H](c3cccc(OCCO)c3)N2C1=O | 3.34 | 1.2 | 1.48 | 0.936 | 0.861 | 0.357 | -0.9 | 0.409 | 1.49 | 0.132 (inactive) |
| CCOC(=O)C[C@H]1[C@H](OC(=O)c2ccc(C(=O)c3ccccc3)cc2)[C@@H](NC(=O)CC(C)C)c2cc(OCCCO)ccc2N1C(=O)c1ccc2ccccc2n1 | 1.35 | 1.21 | 0.0174 | 0.989 | 1.15 | 0.94 | 1.78 | 1.36 | 0.61 | 0.103 (inactive) |
| COc1cc2c(cc1OC)CN(C(=O)[C@@H]1[C@H]3C(=O)O[C@H](c4ccccc4)[C@H](c4ccccc4)N3[C@H](c3ccc(O)cc3)[C@@]13C(=O)Nc1ccccc13)CC2 | 0.948 | 1.21 | 0.684 | 0.962 | 0.421 | 0.246 | -0.379 | 0.259 | 0.965 | 0.81 (inactive) |
| COc1ccc(CCNC(=O)[C@@]2(C)c3ccccc3C(=O)N(C(C)C)[C@H]2c2ccc(CO)cc2)cc1 | 1.63 | 1.19 | -0.0743 | 0.0931 | 0.674 | 0.493 | 0.537 | 0.826 | 0.544 | -1.19 (inactive) |
| O=C(c1ccccc1)N1Cc2ccccc2C[C@@]2(COC(c3ccc(OCCCO)cc3)=N2)C1=O | 2.32 | 1.23 | 0.242 | 0.905 | 1.34 | 1.45 | 0.604 | 0.663 | 0.71 | -1.31 (inactive) |
| Cc1ccc(N2C(=O)c3ccccc3[C@@H](C(=O)NC3CC3)[C@@H]2c2ccc(CO)cc2)nc1 | 0.442 | -0.372 | -1.29 | -3.9 | -0.71 | 0.392 | -0.487 | -1.79 | -0.0414 | 0.309 (inactive) |
| O=C1C2C=CC(C(O)Cc3ccccc3)N(n3cnnc3)C2C(=O)N1Cc1ccccc1 (stereo not given) | 1.38 | 0.396 | -0.249 | 0.573 | -0.185 | -0.279 | -1.48 | -0.648 | 1.31 | 0.921 (inactive) |
| CC(C)=CCN[C@H](CO)c1ccccc1 | -0.23 | -0.341 | -0.0383 | 0.118 | 0.546 | 0.314 | -0.989 | 0.564 | -0.246 | 0.765 (inactive) |
| CCCCN1CC=CC23O[C@@H]4C=CCCOC(=O)C4[C@H]2C(=O)N(CCCCCCO)[C@@H]3C1=O (stereo not given in full) | 0.435 | -0.268 | 0.0134 | -0.796 | 0.0593 | -0.88 | 0.807 | 1.28 | 0.379 | -0.947 (inactive) |
| O=C1C[C@]2(c3ccc([N+](=O)[O-])cc3)C(=O)N(CC(F)(F)F)c3cc(CO)ccc3[C@H]2N1C1CCCCC1 | -1.55 | -0.15 | 0.114 | -0.603 | -1.13 | -0.808 | 0.673 | -1.44 | -0.288 | -1 (inactive) |
| COCCOC(=O)N1C(=O)[C@@]2(c3cc(C#CC4(O)CCCCCC4)ccc31)[C@H](c1ccc(OCCO)cc1)N1[C@H](c3ccccc3)[C@H](c3ccccc3)OC(=O)[C@H]1[C@@H]2C(=O)N1CCN(c2ncccn2)CC1 | 1.39 | 1.21 | 0.333 | 0.956 | 1.03 | 0.758 | -1.1 | 0.651 | 0.458 | -0.606 (inactive) |
| C=CCNC(=O)[C@@H]1[C@H]2C(=O)O[C@H](c3ccccc3)[C@H](c3ccccc3)N2[C@H](c2ccc(OCCO)cc2)[C@@]12C(=O)Nc1ccc(C#CCC(C(=O)OC)C(=O)OC)cc12 | 2.67 | 1.2 | 0.913 | 0.641 | 0.85 | 0.582 | -0.21 | 0.728 | 1.25 | -1.08 (inactive) |
| CC(C)C(CO)N1C(=O)[C@@H]2C3C(=O)OCCC/C=C\[C@H]3OC23C=CCN(CCN2CCOCC2)C(=O)[C@@H]13 (stereo not given in full) | -0.92 | -1.54 | -0.0582 | -0.0904 | 0.113 | 0.164 | -0.835 | 0.579 | -1.24 | -0.519 (inactive) |
| COC(=O)[C@H](Cc1ccccc1)N[C@@H](/C=C/C1CC1)[C@H](O)Cc1ccccc1 | -0.477 | -0.236 | -0.415 | 0.475 | -0.405 | -0.489 | -0.349 | -0.21 | 0.319 | 0.702 (inactive) |
| CCCC[C@@H]1C[C@H]1[C@@H](NC(=O)c1ccccc1)c1ccc(C(=O)OC)cc1 | -0.248 | -0.429 | 0.0213 | 0.0563 | -0.676 | -1.67 | 0.348 | -0.684 | -0.113 | -0.438 (inactive) |
| CC[C@@H]1C=C(C(=O)O)[C@H](c2ccc(Br)cc2)N1S(=O)(=O)c1ccc(C)cc1 | 0.153 | 1.04 | 0.453 | 0.886 | 0.076 | -0.0934 | -0.785 | 0.0429 | 0.554 | 0.942 (inactive) |
